This is a sample that favours compounds with a hit; in the whole collection about 0.9% have one here.
PPARg SRC2 recr – agonists of PPARg-SRC-2 recruitment, primary screen, biochemical, HTS; activation, % at 8 µM; AID 1032, 2008; actives 0.34% (n = 200,000); PPARgamma LBD-SRC-2 recruitment; in the data active = activation above about 22%;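 also: 0% = vehicle and 100% = reference agonist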
Target sequence (P37231 whole entry, looked up, the tested form may be a part): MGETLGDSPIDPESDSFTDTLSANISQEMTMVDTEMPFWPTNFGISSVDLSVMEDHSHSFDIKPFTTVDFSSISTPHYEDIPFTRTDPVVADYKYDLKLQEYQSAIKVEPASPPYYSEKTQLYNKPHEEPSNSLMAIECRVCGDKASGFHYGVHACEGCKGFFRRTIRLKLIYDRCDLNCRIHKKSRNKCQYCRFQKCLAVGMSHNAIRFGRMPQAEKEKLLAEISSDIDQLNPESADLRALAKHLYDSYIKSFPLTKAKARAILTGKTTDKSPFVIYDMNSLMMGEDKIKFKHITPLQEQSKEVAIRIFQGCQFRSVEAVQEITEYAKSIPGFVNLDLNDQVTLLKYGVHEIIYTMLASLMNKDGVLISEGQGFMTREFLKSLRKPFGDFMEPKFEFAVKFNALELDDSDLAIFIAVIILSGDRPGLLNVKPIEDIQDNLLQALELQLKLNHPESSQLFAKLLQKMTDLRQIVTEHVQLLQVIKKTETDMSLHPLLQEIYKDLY
TR-FRET SRC-2 ct – TR-FRET signal artefacts, primary screen, artefact control for PPARgamma SRC-2 agonist project, biochemical. AID 1049, 2008. TR-FRET ratio at 8 µM. TR-FRET artefact counter-screen; stronger effect = higher value. actives 0.4% (n = 200,000)
SRC3 TRFRET art – TR-FRET detection interference compounds, artefact control for PPARgamma SRC-3 recruitment agonists, biochemical, TR-FRET ratio; TR-FRET ratio at 8 µM; actives 0.39% (n = 99,000); TR-FRET artefact counter-screen, PPARgamma/SRC-3 format; stronger effect = higher value
PPARg SRC-3 ag – PPARgamma agonists recruiting SRC-3 coactivator, primary screen, biochemical. AID 731, 2007. biochemical PPARgamma/SRC-3 coactivator recruitment assay. activation, % at 8 µM. actives 0.26% (n = 200,000); in the data active = activation above about 23%;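 also: 0% = DMSO and 100% = reference agonist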
PPARg SRC1 recr – PPARgamma agonists recruiting SRC-1 coactivator, primary screen, biochemical; Peroxisome proliferator-activated receptor gamma (Homo sapiens), P37231; PPARgamma-SRC-1 coactivator recruitment biochemical assay; activation, % at 8 µM; actives 0.41% (n = 200,000); AID 631, 2007; in the data active = activation above about 19%;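 also: 0% = DMSO and 100% = reference agonist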
SRC1 TRFRET art – TR-FRET detection interference compounds, primary screen, artefact control for PPARgamma SRC-1 recruitment agonists, biochemical, TR-FRET emission ratio. actives 0.34% (n = 99,000). TR-FRET ratio at 8 µM. AID 1051, 2008. TR-FRET detection artefact counter-screen; stronger effect = higher value; in the data active = TR-FRET ratio above about 2300
* = called active by the depositor; . = no result given. Rule as the data show it, unless noted: active = TR-FRET ratio above about 2000; inactive = the rest.

SMILES	PPARg SRC2 recr	TR-FRET SRC-2 ct	SRC3 TRFRET art	PPARg SRC-3 ag	PPARg SRC1 recr	SRC1 TRFRET art
S=C(NCc1ccco1)Nc1cc(-c2ccccc2)[nH]n1	0	1629	1240	-2	-1	1795
COc1ccc(-c2ccc(C#N)c(SCC(=O)NCCc3ccccc3)n2)cc1OC	11	2078*	1706	2	1	1821
CN(C)S(=O)(=O)c1cccc(NC(=O)c2cc(-c3cccs3)nn2-c2cccc(Cl)c2)c1	9	2193*	2416*	8	11	2166
CCOC(=O)c1sc(=NC(=O)c2ccc(OC)c(OC)c2)n(C)c1C	4	1525	.	1	80*	.
O=C(O)c1cc(-c2cccs2)nn1-c1cccc(Cl)c1	-4	1488	1777	4	6	1898
COc1ccc(-c2csc(N(Cc3ccccc3)C(=O)COc3ccc(Cl)cc3)n2)cc1	2	1523	.	-1	5	.
COc1ccc(OC)c(NC(=O)CSc2ccc3nnc(-c4cccnc4)n3n2)c1	5	1656	1584	2	2	1722
O=C(COC(=O)c1ccccc1C(=O)c1ccccc1)NCCc1ccccc1	5	1651	1639	6	21*	1888
CC(=O)Nc1ccc(-c2nnc(SCC(=O)c3ccc4c(c3)Cc3ccccc3-4)n2C)cc1	17	2129*	.	24	13	.
CCOC(=O)/C=C/COc1ccccc1[N+](=O)[O-]	2	1631	1566	4	0	1764
C=CCN(CC=C)Cc1c(O)ccc2c1oc(=O)c1ccccc12	20	1879	.	20	21*	.
NNc1nc2c(-c3ccc(Cl)cc3)nnn2c2ccccc12	2	1573	1621	6	11	1516
CCOc1ccccc1Nc1nnc(SCC(=O)Nc2nc(-c3ccc(OC)cc3)cs2)s1	7	2038*	1775	7	6	2149
COc1ccccc1OC(=O)CCN1c2ccccc2Sc2ccccc21	5	1756	2481*	-2	-9	1668
Cc1cc(C)c2nc(SCC(=O)N3CC(=O)Nc4ccccc43)c(C#N)cc2c1	12	3300*	.	-2	-4	.
COc1ccc(C(=O)CSc2nnc(-c3ccc(S(=O)(=O)N4CCOCC4)cc3)o2)cc1	-3	1617	.	-8	25*	.
CCCCCCOc1ccc(N2C(=O)CC(SC(=NCC)NCC)C2=O)cc1 (configuration not stated)	6	1803	1656	2	2	2053
CCOC(=O)Nc1cccc(NC(=O)c2ccccc2F)c1	9	1470	1632	3	9	2378*
Cc1ccccc1OCC(=O)Nc1ccccc1N1CCC(C)CC1	2	1634	1771	-1	3	2038
N#CC1=C(N)SC(N)=C(C#N)C1c1ccoc1	31*	2095*	.	28*	21*	.
Cc1cccc(N(CC(=O)N2CCOCC2)S(C)(=O)=O)c1C	13	1639	.	16	13	.
Cc1ccc(C2CC(c3ccccc3)=NN2C(=S)Nc2ccccc2)o1 (configuration not stated)	5	1587	.	10	11	.
CC(NCc1cc(Br)ccc1OCC(=O)NCc1ccccc1)c1ccccc1 (configuration not stated)	11	1457	1644	0	-1	2018
CCC(C)NC(=O)Nc1ccc(C)cc1C (configuration not stated)	1	1551	1606	-1	2	1452
O=C(Nc1ccc(S(=O)(=O)NC2=NCCCCC2)cc1)c1ccc2ccccc2n1	3	1635	1656	2	-2	1955
COc1ccc(OCC(=O)Nc2cccc(NC(=O)COc3ccc(OC)cc3)n2)cc1	15	1570	.	10	9	.
Cn1c(=O)c2[nH]c(-c3ccccc3)c(O)c2n(C)c1=O	10	1679	1758	11	8	2338*
Cc1ccc(S(=O)(=O)N(CC(=O)Nc2ccccc2C(=O)O)c2ccc(Cl)cc2)cc1	0	1401	1666	0	-12	1522
CCCCOc1ccc(C(=O)N/C(=C/C=C/c2ccccc2)C(=O)O)cc1	0	1532	1452	30*	7	1951
